Assay outcomes deposited in PubChem BioAssay by several laboratories.
In the library only some 2.1% were active in any assay of this set; here they are far more common.
PLC-beta3 inh = human PLC-beta3 inhibitors, primary screen, biochemical, fluorescence; hit rate 0.18% among 370,000; Purified PLC-beta3, fluorogenic substrate; inhibition, % at 12.2 µM; 1-phosphatidylinositol 4,5-bisphosphate phosphodiesterase beta-3 (Homo sapiens), Q01970; in the data active = inhibition above about 11%
Target sequence (Q01970 whole entry, looked up): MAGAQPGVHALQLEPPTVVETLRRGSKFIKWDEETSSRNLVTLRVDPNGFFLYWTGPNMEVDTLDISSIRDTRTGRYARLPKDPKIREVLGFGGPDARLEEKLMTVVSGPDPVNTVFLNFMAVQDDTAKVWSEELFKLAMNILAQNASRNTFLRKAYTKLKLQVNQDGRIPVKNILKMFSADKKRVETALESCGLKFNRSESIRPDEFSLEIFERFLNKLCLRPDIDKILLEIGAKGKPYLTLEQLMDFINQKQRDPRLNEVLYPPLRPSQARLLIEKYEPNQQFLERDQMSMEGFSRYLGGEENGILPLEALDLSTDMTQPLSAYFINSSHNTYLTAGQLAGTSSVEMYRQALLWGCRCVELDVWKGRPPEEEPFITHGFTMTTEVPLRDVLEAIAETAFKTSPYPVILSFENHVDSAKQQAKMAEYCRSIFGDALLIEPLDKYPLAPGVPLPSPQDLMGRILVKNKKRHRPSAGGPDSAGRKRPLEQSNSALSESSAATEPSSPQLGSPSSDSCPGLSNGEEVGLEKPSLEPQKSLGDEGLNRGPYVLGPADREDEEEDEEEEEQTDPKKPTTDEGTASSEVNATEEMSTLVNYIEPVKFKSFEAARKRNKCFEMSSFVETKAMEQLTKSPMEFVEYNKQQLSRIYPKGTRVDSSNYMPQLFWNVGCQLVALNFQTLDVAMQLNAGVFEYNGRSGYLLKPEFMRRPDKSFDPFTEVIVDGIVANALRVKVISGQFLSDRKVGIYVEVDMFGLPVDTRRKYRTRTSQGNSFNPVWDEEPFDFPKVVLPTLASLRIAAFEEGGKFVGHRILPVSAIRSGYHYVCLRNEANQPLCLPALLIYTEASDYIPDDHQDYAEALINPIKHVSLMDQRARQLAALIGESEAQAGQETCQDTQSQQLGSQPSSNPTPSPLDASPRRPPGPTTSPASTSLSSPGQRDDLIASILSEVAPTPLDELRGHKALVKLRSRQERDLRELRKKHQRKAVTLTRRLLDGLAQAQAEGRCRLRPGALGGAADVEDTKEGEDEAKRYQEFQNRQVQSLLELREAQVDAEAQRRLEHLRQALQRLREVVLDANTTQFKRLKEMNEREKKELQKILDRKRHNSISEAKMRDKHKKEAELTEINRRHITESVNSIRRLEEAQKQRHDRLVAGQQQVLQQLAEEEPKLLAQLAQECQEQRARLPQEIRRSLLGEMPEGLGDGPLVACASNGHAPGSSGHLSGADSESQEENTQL
Rce1 inhib = yeast Rce1p protease inhibitors, primary screen, biochemical, fluorescence, cell-free homogeneous | hit rate 0.27% among 290,000 | calls only | yeast membranes, quenched prenylated peptide cleavage fluorescence;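 active = fall in fluorescence gain of 50% or more versus controls, with final raw signal at or below 3038400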
ADAM17 inh = ADAM17 inhibitors, primary screen, biochemical, QFRET. Disintegrin and metalloproteinase domain-containing protein 17 (Homo sapiens), P78536. recombinant ADAM17, EDANS/DABCYL FRET peptide cleavage. inhibition, % at 6.95 µM. hit rate 0.83% among 370,000. AID 720648, 2013;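 active = inhibition above the mean of compounds lying between control limits plus 3 SD, set per campaign, cut at about 8.5% in these data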
PLC-gamma1 inh = PLC-gamma1 enzyme inhibitors, primary screen, biochemical, fluorescence, purified enzyme. 1-phosphatidylinositol 4,5-bisphosphate phosphodiesterase gamma-1 (Homo sapiens), P19174. fluorogenic substrate. inhibition, % at 12.2 µM. hit rate 0.84% among 370,000
ADAM10 inh = human ADAM10 inhibitors, primary screen, biochemical, QFRET, HTS. Disintegrin and metalloproteinase domain-containing protein 10 (Homo sapiens), O14672. recombinant ADAM10, EDANS/DABCYL FRET peptide cleavage, 3 h. inhibition, % at 7 µM. hit rate 0.62% among 370,000. AID 720582, 2013;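 active = inhibition above a per-campaign cutoff equal to the mean of compounds falling between control-based bounds plus 3 SD, cut at about 20% in these data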
PLCgamma1 ctr = PLC-gamma1 enzyme inhibitors, counter-screen for PLC-beta3 inhibitor project, biochemical, fluorescence; AID 743258, 2014; purified PLC-gamma1, fluorogenic substrate; shares compounds with PLC-gamma1 inh; hit rate 3.1% among 3,300; inhibition, % at 12.3 µM
PLCbeta3 conf = PLC-beta3 inhibitor confirmation, biochemical, fluorescence, purified enzyme. shares compounds with PLC-gamma1 inh. fluorogenic substrate fluorescence. inhibition, % at 12.3 µM. hit rate 1% among 3,300. AID 743261, 2014; in the data active = inhibition above about 11%
A number is an active result; . = inactive; / = no result shown. Rule as the data show it, unless noted: active = inhibition above about 9.5%; inactive = the rest.

SMILES	PLC-beta3 inh	Rce1 inhib	ADAM17 inh	PLC-gamma1 inh	ADAM10 inh	PLCgamma1 ctr	PLCbeta3 conf
O=C1CC(N2CCN(Cc3ccccc3)CC2)C(=O)N1c1ccccc1 (stereo unspecified)	.	.	.	10.9	.	.	.
CCOC(=O)c1c(NC(=S)N2CCN(C)CC2)sc(C)c1-c1ccccc1	.	.	.	11	.	.	.
O=S(=O)(c1ccc(N2CCN(Cc3ccccc3)CC2)nc1)N1CCCC1	.	/	.	.	.	/	/
CC(OC(=O)CNC(=O)COc1ccccc1)C(=O)N(C)Cc1ccccc1 (stereo unspecified)	.	.	.	.	.	/	/
O=C1c2ccccc2C(=O)N1OCc1ccccc1[N+](=O)[O-]	.	.	.	13	.	.	.
Cc1ncc(C[n+]2csc(CCOC(=O)CC3C4CC5CC(C4)CC3C5)c2C)c(N)n1 (stereo unspecified)	.	.	.	9.8	.	.	.
O=C(NCc1cccs1)NC1CCCCC1	.	.	.	9.8	.	.	.
O=C(N/C=N/O)C1=NOC(CNc2ncc(C(F)(F)F)cc2Cl)C1 (stereo unspecified)	.	.	.	10	.	.	.
CCOC(=O)C(=O)Cc1nc(OCc2ccccc2)cc(OCc2ccccc2)n1	.	/	.	.	.	/	/
c1ccc([C@H]2CNCCN2CCc2cccc3ccccc23)cc1	.	/	.	12	.	.	.
CCC(C)NC(=O)CCn1c(-c2ccc(F)cc2)cc(C(C)=O)c1C (stereo unspecified)	.	.	.	.	.	/	/
O=C(NNc1c([N+](=O)[O-])cc(C(F)(F)F)cc1[N+](=O)[O-])c1ccco1	.	.	.	.	.	/	/
COc1ccc(CN(C)C(=O)c2cccc(NC(=O)CC3SC(N4CCCCC4)=NC3=O)c2)c(OC)c1 (stereo unspecified)	.	/	.	.	.	/	/
Oc1c(N=NC(=S)Nc2ccccc2F)c2ccccc2n1Cc1ccc(F)cc1	.	.	.	10	.	.	.
CC(=O)OC[C@H]1O[C@@H](n2ccc(=O)[nH]c2=S)C(OC(C)=O)C1OC(C)=O (stereo partly specified)	.	.	.	9.8	.	.	.
O=C(O)CC(C(=O)Nc1cccc(C(F)(F)F)c1)C1CCCO1 (stereo unspecified)	.	/	.	16	.	.	.
Cc1cc(C)nc(NC(=O)/C=C/c2ccccc2Cl)n1	.	.	.	.	.	/	/
Cc1cc(Cl)c(S(=O)(=O)N2CCCC2)cc1OCC(=O)NC1CCCCC1	11.5	.	.	.	.	.	.
COC(=O)[C@]12C[C@H](CC(=O)NCCCCc3ccccc3)C(=O)N(CCC3=CCCCC3)C1=C[C@H](C1CCCC1)O[C@@H]2C	.	/	.	.	.	/	/
Oc1ccc(C[C@H]2CN([C@@H](Cc3ccc(O)cc3)CN3CCC[C@@H]3CN3C(=S)NC[C@@H]3Cc3ccccc3)C(=S)N2CCc2ccccc2)cc1	.	/	.	.	.	/	/
CS(=O)(=O)c1nc(-c2ccc(Br)cc2)n[nH]1	.	.	.	18.2	.	14.7	.
CCOC(=O)c1ccc(NC(=S)N(Cc2cccnc2)Cc2ccco2)cc1	.	.	.	.	.	/	/
O=C1CC(c2ccc(Cl)cc2)c2c(O)cc(O)cc2O1 (stereo unspecified)	.	.	.	10.1	.	.	.
COc1ccccc1-c1cc(C(F)(F)F)nc(S(=O)(=O)CCCC(=O)NC(C)C)n1	.	.	.	.	.	/	/
O=C1NC[C@H](Cc2ccccc2)N(C[C@@H]2CCCN2C[C@H](Cc2ccccc2)N2C[C@H](Cc3ccccc3)N(CC3CCCCC3)C(=O)C2=O)C1=O	.	/	.	.	.	/	/
SMILES	PLC-beta3 inh	Rce1 inhib	ADAM17 inh	PLC-gamma1 inh	ADAM10 inh	PLCgamma1 ctr	PLCbeta3 conf
Cc1cc(-c2ccccc2)n[nH]1	.	.	.	.	.	/	/
N#Cc1nc(-c2ccco2)oc1N1CCCC1	.	.	.	.	.	/	/
O=C(CCNS(=O)(=O)c1ccc2[nH]c(=O)oc2c1)NCc1ccc(F)cc1	.	.	.	.	.	/	/
N#CCSc1nnc(CNc2ccc(F)cc2)o1	.	.	.	.	.	/	/
Nc1[nH]c(C(=O)c2ccccc2)c(-c2ccncc2)c1C(=O)NC1CC1	.	/	.	10.3	.	.	.
COC(=O)CCCCCCCCC(O)CN1CCCCC1 (stereo unspecified)	12.4	.	.	.	.	.	.
Nc1[nH]c(C(=O)c2ccc(Cl)cc2)c(-c2ccc(Br)cc2)c1C(=O)c1c[nH]c2ccc(F)cc12	.	/	.	.	.	/	/
O=c1[nH]n2c(=O)c3c([nH]c2c1N=Nc1cccc(Cl)c1)CCC3	.	.	.	10.0	.	.	.
CCC(C)NS(=O)(=O)c1cc2c3c(c1)CCN3C(=O)CC2 (stereo unspecified)	.	.	.	.	.	/	/
Nc1nc(=S)c2ncn(C3CCCC3)c2[nH]1	.	.	.	.	.	/	/
Cc1ccc(NC(=O)c2nnn(CC(=O)Nc3ccccc3)c2N)cc1C	.	.	.	.	.	/	/
NS(=O)(=O)c1ccccc1	11.2	.	.	15.4	.	.	.
COc1ccc(NC(=O)c2ccccc2[N+](=O)[O-])cc1	.	.	.	.	.	/	/
CC1(C(=O)Nc2cccc(NS(C)(=O)=O)c2)Cc2c(-c3ccc(C(N)=O)cc3)ccnc2O1 (stereo unspecified)	.	/	.	10	.	.	.
O=C(CSc1nc2ccccc2[nH]1)Nc1ccccc1N1CCOCC1	.	.	.	10	.	.	.
COc1ccc(N(C(=O)COc2ccccc2)C2C=CS(=O)(=O)C2)c(OC)c1 (stereo unspecified)	.	.	.	13.8	.	.	.
CC(=O)c1ccc(N2CCN(S(=O)(=O)c3cccc4nsnc34)CC2)cc1	.	.	.	10.0	.	.	.
CCn1nc(C)c(CN2CCN(Cc3ccsc3)C(CCO)C2)c1C (stereo unspecified)	.	.	.	10	.	.	.
COc1ccccc1CNC(=O)COC(=O)Cn1cnc2c1c(=O)n(C)c(=O)n2C	11.0	/	.	.	.	.	.
